Results from PubChem BioAssay AID2013 (Sanford-Burnham Center for Chemical Genomics, 2009).
“And” between values parts separate entries of the source, which are not always exact repeats. Equal entries are not always repeated. In all, about 290,000 compounds went through this assay and about 370 (0.13%) were called active.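 How the source made its calls: active means spots per cell inhibited over 60%, with over 100 cells counted and total cytoplasm intensity under 500,000; inconclusive means wells with under 100 cells, flagged as likely toxic; inactive means the rest.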 The sample as a whole holds a higher share of actives than the screen did. Results with a measured potency or affinity are listed apart. Some structures have more than one record in an assay (separate samples or runs), and their calls can disagree.

Biological target: G-protein coupled receptor 55 (Homo sapiens) (UniProt Q9Y2T6)
Sequence (Q9Y2T6 whole entry, looked up): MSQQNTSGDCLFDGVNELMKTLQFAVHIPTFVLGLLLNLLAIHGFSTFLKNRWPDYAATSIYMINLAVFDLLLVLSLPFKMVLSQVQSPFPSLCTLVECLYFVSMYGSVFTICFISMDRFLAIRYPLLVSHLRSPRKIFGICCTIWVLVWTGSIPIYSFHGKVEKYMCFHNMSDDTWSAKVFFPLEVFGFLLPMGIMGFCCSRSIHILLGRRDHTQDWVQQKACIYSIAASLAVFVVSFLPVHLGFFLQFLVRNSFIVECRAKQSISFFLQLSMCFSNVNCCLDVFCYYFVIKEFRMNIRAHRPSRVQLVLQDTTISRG
Test: inhibition of LPI-stimulated GPR55 beta-arrestin translocation – imaging, U2OS, beta-arrestin-GFP, LPI agonist, primary screen (AID 2013);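 further: U2OS cells stably carrying GPR55 and arrestin-GFP stimulated by 5 µM LPI near EC80; imaged beta-arrestin-GFP aggregate spots per cell after agonist stimulation; plate controls were LPI-stimulated DMSO wells for no effect and DMSO wells without LPI for full effect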
Details: LPI antagonism, at 10 µM, stronger effect = higher value

| SMILES | inhibition |
| --- | --- |
| COc1ccccc1NC(=O)COc1ccc2c(c1)OCO2 | 19% (inactive) |
| CCc1ccc(CN2CCC(n3nccc3NC(=O)c3ccccc3)CC2)o1 | -3.9% (inactive) |
| Cc1cc(C)c(NC(=O)c2ccccc2C(=O)c2ccccc2)c(C)c1 | 10.3% (inactive) |
| O=C(O)c1cccc(COc2ccccc2Cl)c1 | 4.2% (inactive) |
| Cc1ccc(OCCOc2cccc(Br)c2)c([N+](=O)[O-])n1 | 9.4% (inactive) |
| Cc1cccc(C)c1NC(=O)Cn1c(=O)c2cccn2c2ccccc21 | 3.5% (inactive) |
| CCOC(=O)CC1C(=O)NCCN1S(=O)(=O)c1ccc(C)cc1 (stereo not drawn) | 6.6% (inactive) |
| COc1ccc(/C=C2\SC(N)=NC2=O)cc1 | -7% (inactive) |
| CCc1ccccc1NS(=O)(=O)c1c(C(=O)N2CCCCCC2)c(C)n(C)c1C | 3.1% (inactive) |
| Cc1ccc(-n2c(C)csc2=N)cc1 | 6.4% (inactive) |
| CC(C)(C)n1nnnc1C(c1cccnc1)N(Cc1ccccc1)Cc1cccs1 (stereo not drawn) | 59.7% (inactive) |
| COC(=O)c1cc(NC(=O)Cc2ccc(OC)c(OC)c2)cc(C(=O)OC)c1 | 11% (inactive) |
| O=C(Nc1ccccc1)c1nnsc1S(=O)(=O)c1ccc(Cl)cc1 | 4.3% (inactive) |
| COc1cc(C(=O)NCc2nnc(SCC(=O)Nc3nc4ccccc4s3)o2)cc(OC)c1OC | -13.1% (inactive) |
| COC(=O)c1sc(NC(=O)/C=C/c2ccc(C)cc2)nc1C | 16.9% (inactive) |
| COC(=O)C1=C(C)N(Cc2ccc(OC)cc2)C(=O)/C1=C\c1ccco1 | 0.4% (inactive) |
| CC(C)(C)N(Cc1cc2ccccc2[nH]c1=O)C(=O)c1cccc([N+](=O)[O-])c1 | -1.2% (inactive) |
| COc1cc(S(=O)(=O)Nc2ccccc2)ccc1N=Cc1c(C)[nH]n(-c2ccc(C)cc2)c1=O | 7.7% (inactive) |
| COC(=O)c1c(NC(NC(C)=O)C(Cl)(Cl)Cl)sc2c1CCCC2 (stereo not drawn) | 13.5% (inactive) |
| CCOC(=O)c1nc(Nc2ccc(C)cc2)c2ccccc2n1 | 11.6% (inactive) |
| Cc1ccc(-c2n[nH]c(=S)c3ccccc23)cc1 | 10.4% (inactive) |
| COc1ccc(CCNC(=O)C/C(C)=N/NC(=O)c2ccc([N+](=O)[O-])cc2Cl)cc1OC | 5.9% (inactive) |
| N=c1c2c(-c3ccccc3)c(-c3ccccc3)n(Cc3ccco3)c2ncn1CCCn1ccnc1 | 24.2% (inactive) |
| CCc1ccccc1N(C)C(=O)CCc1nc(-c2ccc(C)cc2)no1 | -8.4% (inactive) |

| SMILES | inhibition |
| --- | --- |
| CC(C(=O)Nc1ccccc1Oc1ccccc1)c1ccccc1 (stereo not drawn) | 83.2% (active) |
| O=C(NCC(=O)N1CCN(S(=O)(=O)/C=C/c2ccccc2)CC1)c1ccc(Cl)cc1 | 10.1% (inactive) |
| CC12CCC(C(=O)N(Cc3ccccc3)Cc3ccccc3)(OC1=O)C2(C)C (stereo not drawn) | 3.1% (inactive) |
| CCOC(=O)c1c(CN(C)C)n(-c2ccc(C)cc2)c2cc(Br)c(O)cc12 | -0.7% (inactive) |
| O=C(CO/N=C1\CCCc2nonc21)Nc1ccccc1Cl | 0.5% (inactive) |
| Cc1ccccc1C(=O)Nc1ccc(S(=O)(=O)Nc2onc(C)c2C)cc1 | 6.6% (inactive) |
| CC(C)CC(=O)Nc1ccccc1Oc1ccccc1 | -0.5% (inactive) |
| COc1ccc(NC(=O)Cc2c(Cl)cccc2Cl)cn1 | 9% (inactive) |
| COc1ccccc1NS(=O)(=O)c1cc(N)ccc1N1CCCCC1 | -8.3% (inactive) |
| O=C(O)c1ccc(Nc2cc(Cl)c3nonc3c2[N+](=O)[O-])cc1 | 15.1% (inactive) |
| COC(=O)c1cnc(SCC(=O)c2ccccc2)n1C | 2% (inactive) |
| COc1ccc(-c2csc(Nc3cccc(C)n3)n2)cc1C | 13.8% (inactive) |
| O=C1NCC(c2ccccc2)C1C(=O)N/N=C/c1ccc(Cl)s1 (stereo not drawn) | 5.1% (inactive) |
| COc1cccc(C(c2nnnn2Cc2ccco2)N2CCN(c3cccc(C)c3C)CC2)c1OC (stereo not drawn) | 99.7% (active) |
| CC(C)=NNc1nc2c(c(=O)[nH]c(=O)n2C)n1CCc1ccccc1 | -4.6% (inactive) |
| CNC(=O)c1sccc1Oc1ccc(F)cc1[N+](=O)[O-] | 8.2% (inactive) |
| Cc1cc(C(=O)Cn2nc(C(=O)O)c3ccccc3c2=O)c(C)n1C1CC1 | 3.9% (inactive) |
| CCCSC(=S)NC1CCS(=O)(=O)C1 (stereo not drawn) | 1.1% (inactive) |
| N=c1n(CC(=O)c2ccc([N+](=O)[O-])cc2)c2ccccc2n1Cc1ccc(Cl)cc1 | 65.4% (active) |
| Cc1ccc(SCc2cn3cccnc3n2)cc1 | -13.1% (inactive) |
| Fc1ccc2[nH]c3c(N4CCN(c5ccccc5)CC4)ncnc3c2c1 | -5.9% (inactive) |
| CC(=O)Oc1ccc(C(=O)Cc2ccccn2)c(O)c1 | 1% (inactive) |
| COc1ccc(-c2noc(-c3ccccc3-c3ccccc3)n2)cc1 | 10.6% (inactive) |
| CC(=NCCc1ccccc1)C1=C(O)COC1=O | 13.7% (inactive) |

| SMILES | inhibition |
| --- | --- |
| CCOC(=O)C1=C(C(F)(F)F)Nc2ncnn2C1c1cccc(OC)c1OC (stereo not drawn) | 13.1% (inactive) |
| COc1ccc(N=Nc2nc(-c3ccccc3)c(-c3ccccc3)[nH]2)cc1 | 19% (inactive) |
| C=CC(=O)NCCCc1cc(C(C)(C)C)c(O)c(C(C)(C)C)c1 | 8.3% (inactive) |
| O=c1c2ccccc2nc(-c2ccccc2)n1CCCN1CCOCC1 | -6.4% (inactive) |
| COc1ccccc1OC(=O)Nc1ccc(Cl)cc1 | 0.1% (inactive) |
| COc1cc(C(=O)NCC(=O)OCC(=O)c2ccc[nH]2)cc(OC)c1OC | -22.9% (inactive) |
| CCCC(=O)NC(c1ccccc1Cl)c1ccc2cccnc2c1O (stereo not drawn) | 11.4% (inactive) |
| COc1ccccc1/C=C(/C#N)C(=O)O | 7% (inactive) |
| COc1ccc(C(CCNCc2ccc(N(C)C)cc2)c2ccccc2)cc1 (stereo not drawn) | 33.8% (inactive) |
| Cc1ccc(/C=C/C(=O)O)cc1S(=O)(=O)N1CCCc2ccccc21 | 9.5% (inactive) |
| CCCn1cc(S(=O)(=O)c2ccccc2)c(=O)c2cc(F)c(N3CCN(C)CC3)cc21 | 7.5% (inactive) |
| N#C/C(=C\C=C\c1ccccc1[N+](=O)[O-])C(=O)NCc1ccccc1 | 11.1% (inactive) |
| COc1ccc(-n2cnnc2SCC(=O)Nc2ccc(C(N)=O)cc2)cc1 | -2.8% (inactive) |
| CC(C)Sc1cc(N2CCCC2)nc(-c2ccccc2Cl)n1 | 7.8% (inactive) |
| Cc1ncsc1CCOC(=O)c1ccc(N2CCOCC2)c([N+](=O)[O-])c1 | -11% (inactive) |
| Cc1cc(SCC(=O)N/N=C/c2ccc(O)cc2O)nc2ccccc12 | 13.8% (inactive) |
| COc1cccc(NCc2cc3c(C(C)(C)C)nn(-c4ccccc4)c3[nH]c2=O)c1 | 22.7% (inactive) |
| O=C(NCCc1ccc(Cl)cc1)c1cc2ccccn2n1 | 6.6% (inactive) |
| COCCNC(=S)N(CCc1c(C)[nH]c2ccc(Cl)cc12)Cc1cccs1 | 21.1% (inactive) |
| COc1ccc(Cl)cc1C(=O)NCCN(C)C | -0.9% (inactive) |
| Cc1ccc(S(=O)(=O)N2CC=C(C(=O)NC3CC3)CC2)cc1 | 17.2% (inactive) |
| Cc1ccc2nc3nc(NCC4CCCO4)c(C(=O)NC4CCCC4)cc3c(=O)n2c1 (stereo not drawn) | 0.8% (inactive) |
| c1ccc2c(c1)OCC(c1csc3ncnc(N4CCOCC4)c13)O2 (stereo not drawn) | 18.5% (inactive) |
| N#Cc1c(Cl)nc(SCc2ccccc2)nc1-c1ccccc1 | -1.5% (inactive) |

| SMILES | inhibition |
| --- | --- |
| C#CCn1c(CCNC(=O)c2ccco2)nc2ccccc21 | -12.6% (inactive) |
| O=C(Nc1nc(-c2ccc(Cl)cc2Cl)cs1)c1ccc(OCC2CCCO2)cc1 (stereo not drawn) | 96% (active) |
| COc1cccc(Nc2cc(C)c3ccccc3n2)c1 | 6.5% (inactive) |
| COc1ccc2oc(C(=O)OCC(=O)NC(C)c3ccccc3)c(C)c2c1 (stereo not drawn) | -1.9% (inactive) |
| CCc1nc(C)cn1S(=O)(=O)c1ccc([N+](=O)[O-])cc1 | 0.5% (inactive) |
| COC(=O)C1=C(C)N(Cc2cccnc2)C(=O)C1 | -5.2% (inactive) |
| C/C(CC(=O)N1CCN(C=O)CC1)=N\NC(=O)c1cc2ccccc2cc1O | 5.8% (inactive) |
| CC(C)(NC(=O)N1CCCC1)c1cccc(C(C)(C)NC(=O)N2CCCC2)c1 | 0.9% (inactive) |
| Cc1cc(C)c(C(=O)Nc2ccc(S(=O)(=O)Nc3onc(C)c3C)cc2)c(C)c1 | 4.6% (inactive) |
| CCC(=O)NC(Nc1sc2c(c1C(=O)OC)CCC2)C(Cl)(Cl)Cl (stereo not drawn) | -15.1% (inactive) |
| COc1ccc(N(CC(=O)Nc2cc(C)ccc2C)S(=O)(=O)c2c(C)nn(C)c2C)cc1 | 10% (inactive) |
| COc1ccc(OCc2nnc(SCC(=O)Nc3ccccc3F)o2)cc1 | -6.5% (inactive) |
| N[C@@H](Cc1cc(I)c(Oc2ccc(O)c(I)c2)c(I)c1)C(=O)O | 6.9% (inactive) and 99.2% (active) |
| CCOC(=O)C1=C(C)NC(=O)NC1c1ccc(Br)o1 (stereo not drawn) | -4% (inactive) |
| S=C(Sc1ccc(Cl)cc1)Sc1ccc(Cl)cc1 | 91.8% (active) |
| CCN1C(=O)C(O)(CC(=O)c2ccccn2)c2ccccc21 (stereo not drawn) | 12% (inactive) |
| NC(=O)[C@@H]1CCOc2c(F)cc([N+](=O)[O-])cc2C(=O)N[C@@H](CO)C(=O)NCC(=O)N1 | 1.8% (inactive) |
| COc1ccc(C2c3sc(=O)[nH]c3SC3C4CCC(C4)C23)cc1 (stereo not drawn) | 39.7% (inactive) |
| C=CCN(C(=O)CNC(=O)c1ccco1)C(C(=O)NC1CCCCC1)c1ccc(OC)cc1 (stereo not drawn) | -13.5% (inactive) |
| CCc1ccccc1S(=O)(=O)Cc1ccc(C(=O)N2CCN(c3ccccn3)CC2)o1 | -4.8% (inactive) |
| COc1ccc(OC)c(-n2c(=O)c3ccccc3c3ccccc3c2=O)c1 | 9.4% (inactive) |
